Rows were chosen to be rich in hits. Some 4.6% of all compounds tested hit in one or more screens of this group.
UCHL1 inh: blocks human UCHL1 ubiquitin-rhodamine cleavage; P09936; purified UCHL1, Ub-rhodamine cleavage fluorescence; inhibition, % at 20 µM; hit rate 0.2% among 47,000
Target sequence (P09936 whole entry, looked up): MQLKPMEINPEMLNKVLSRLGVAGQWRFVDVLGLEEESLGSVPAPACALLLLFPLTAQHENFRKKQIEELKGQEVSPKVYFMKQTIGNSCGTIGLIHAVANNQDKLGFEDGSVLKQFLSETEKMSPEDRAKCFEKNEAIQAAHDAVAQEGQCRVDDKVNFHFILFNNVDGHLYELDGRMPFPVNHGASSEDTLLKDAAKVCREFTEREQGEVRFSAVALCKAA
USP7 block: human USP7 deubiquitinase inhibition; purified USP7, Ub-rhodamine cleavage fluorescence; hit rate 0.3% among 47,000; Q93009; inhibition, % at 20 µM
USP10 block: inhibitors of human USP10 deubiquitinase; inhibition, % at 20 µM; Q14694; hit rate 1.1% among 47,000; purified USP10, Ub-rhodamine fluorescence, 60 min
USP8 block: inhibitors of human USP8 deubiquitinase | purified USP8, Ub-rhodamine cleavage fluorescence, 30 min | inhibition, % at 20 µM | hit rate 4.2% among 47,000 | AID 1645853
A number is an active result; i = inactive. No stated cut-off is given here; in the data, active means inhibition above about 30%; inactive means the rest.

SMILES	UCHL1 inh	USP7 block	USP10 block	USP8 block
Cc1cc(Cl)ccc1NC(=O)COC(=O)c1n[nH]c2ccccc12	i	i	i	31
CC(=O)c1ccccc1NC(=O)COc1ncnc2scc(-c3ccc(F)cc3)c12	i	i	i	i
Cc1cnc(NC(=O)c2ccccc2-c2ccccc2)s1	i	i	i	i
CCN1CCN(c2ccc(NC(=O)COc3cccc(C)c3)cc2)CC1	i	i	i	i
O=C(CN(c1ccccc1)S(=O)(=O)c1ccccc1)Oc1cc(Cl)ccc1Cl	i	i	i	30
COc1ccc(CCNC(=O)Cc2cc(-c3ccc(F)cc3F)on2)cc1OC	i	i	i	i
Cc1ccc2cc(-c3noc(CCC(=O)NC4CCCC4)n3)c(=O)[nH]c2c1	i	41	47	75
COc1ccc2c(c1)c(=O)c(C(=O)c1ccc(Cl)cc1)cn2CC(=O)Nc1ccc(Cl)cc1	i	i	i	i
Cc1ccc(-c2nn(-c3ccccc3)c3[nH]c(=O)c(CNCc4ccccc4)cc23)cc1	i	i	i	55.8
CC(C)N1CCc2c(sc(NC(=O)CSc3ccccc3)c2C(N)=O)C1	i	i	i	i
Cc1ccc2[nH]c(=O)c(-c3nc4ccc(C)cn4c3NCc3ccc(F)cc3)cc2c1	i	50.7	46.6	77.6
CCN(CC)c1ccc2nnc(CCC(=O)NCc3cccnc3)n2n1	i	i	i	i
COc1cccc(C2=NO[C@]3(C(=O)Nc4ccccc43)[C@H]2C(=O)c2ccco2)c1OC	i	i	i	i
O=C(Nc1ccccc1N1CCOCC1)C1Cc2ccccc2CN1S(=O)(=O)c1ccccc1F (configuration not stated)	i	i	i	31
O=C(CCCc1nnc2c(=O)n(-c3cccc(F)c3)ccn12)Nc1ccccc1	i	i	i	46.7
Cc1cnc(NC(=O)c2cc3c(C)nn(Cc4ccccc4Cl)c3s2)s1	i	i	i	56
COc1ccc(F)cc1C(=O)N1CCOC(c2cc(=O)[nH]c(C)n2)C1 (configuration not stated)	i	i	i	i
O=C(Nc1cccc2ccccc12)C1CCCN(S(=O)(=O)Cc2ccccc2)C1 (configuration not stated)	i	i	i	31.8
COc1cccc(CNc2ccc(-c3nc(-c4ccccc4)no3)nn2)c1	i	i	i	76
O=C(Nc1sc2c(c1-c1nc3ccccc3[nH]1)CCCC2)c1ccncc1	i	i	i	31
Cc1sc(NC(=O)c2ccc(S(=O)(=O)N(C)Cc3ccccc3)cc2)c(C(N)=O)c1C	i	i	i	31
O=S1(=O)CCN(Cc2cccnc2)c2c(Oc3ccccc3)nc(F)c(Cl)c21	i	i	i	i
COc1ccc(-c2nc(CNC(=O)c3ccccc3C)cs2)cc1	i	57.1	i	i
COc1cc(OC)cc(-n2c(=O)c3sccc3n(CC(=O)c3ccc(F)cc3)c2=O)c1	i	i	i	i
CC(=O)N1CCCC(c2nc(N3CCOCC3)ncc2-c2cccnc2)C1 (configuration not stated)	i	i	i	i
SMILES	UCHL1 inh	USP7 block	USP10 block	USP8 block
Fc1ccc(-c2cc3nc(NCCc4ccncc4)ccn3n2)cc1	i	i	i	i
COc1ccc(-c2cc3nc([C@H](C)NC(=O)COc4ccccc4F)nn3cn2)cc1	i	i	i	i
COc1ccc(NC(=O)Cn2cc(C(=O)c3ccccc3)c(=O)c3cc(Cl)ccc32)cc1OC	i	i	33	i
O=C(NC(Cc1ccccc1)c1nc2ccccc2[nH]1)c1ccccc1-c1ccccc1 (configuration not stated)	i	i	i	54
Cc1ccc(-c2cc(C(=O)Nc3ccccc3Cl)[nH]n2)c(O)c1C	i	i	i	33
COC(=O)C(NC(=O)CCc1nnc2ccc(N3CCN(c4cccc(OC)c4)CC3)nn12)C(C)C (configuration not stated)	i	i	i	34
CCCN1CCN(C(=O)c2cn(-c3ccccc3)nc2-c2ccc(C)c(C)c2)CC1	i	i	i	i
O=C(c1cscn1)N1CCC2(CC1)CC1(CO2)Nc2ccccc2-n2cccc21 (configuration not stated)	i	i	i	94
CC(=O)NCCc1ccc(O)cc1	i	i	i	i
COc1ccccc1-c1cc(C(=O)N2CCCCCC2c2cc(C)no2)no1 (configuration not stated)	i	i	i	i
O=C(CCc1nc(-c2cc3ccccc3[nH]c2=O)no1)N1CCCC1	i	i	i	i
Cc1ccc(Nc2c(-c3ccccc3O)nc3c[n+](CC(N)=O)ccn23)cc1	i	i	i	37
CCc1cnc(N2CCC3(CCN(c4ncccn4)CC3)CC2)nc1	i	i	i	i
O=c1cc(Cc2ccccc2)nc2c(-c3ccccc3)c(COc3ccccc3)[nH]n12	i	52.1	61.9	i
Cn1c2ccccc2c(=O)c2c(=O)n(Cc3ccco3)c(C3CCCCC3)nc21	i	i	i	30.5
CCOC(=O)CNC(=O)c1cc2c(=O)n3ccccc3nc2s1	i	i	i	i
CC(=O)Nc1cccc(C(=O)Nc2ccc(N3CCCC3=O)cc2)c1	i	i	i	i
COc1cccc(/C=C/C(=O)Nc2ccc(C)c(Cl)c2)c1	i	i	i	32
Cc1nn(-c2ccccc2)c2[nH]c(=O)c(CNC(C)c3cccs3)cc12 (configuration not stated)	i	i	i	30
O=C(COc1ccccc1-c1nnc(-c2ccccc2)o1)Nc1ccc(F)cc1F	i	i	i	32
CCn1c(-c2nnc(SCC(=O)NCCc3nc4ccccc4[nH]3)o2)cc2ccccc21	i	46.2	i	i
Cc1nc(N2CCN(c3ccc(Cl)cc3)CC2)c2oc3ccccc3c2n1	i	i	i	63.4
Cc1nn(-c2ccc(Cl)cc2)c2[nH]c(=O)c(CNCc3ccc(F)cc3)cc12	i	i	i	76
Cc1sc(NC(=O)CN2CCc3ccccc3C2)nc1-c1ccc2c(c1)CCN2C(=O)c1cccc(F)c1	i	i	i	51
COc1ccc(-n2c(N(C)C)nc3cc(C(=O)NC4CC4)sc32)cc1	i	i	i	i
COc1cc(NC(=O)Cn2cc(C(=O)c3ccccc3)c(=O)c3cc(Cl)ccc32)cc(OC)c1	i	51	62	97
COc1ccc(-c2nnc(NC(=O)CSc3ccc(C)cc3)o2)cc1	i	i	i	i
